Reference: PubChem BioAssay (Tox21)
Several values for one entry are separate records, joined by “and”; a condition that tells them apart may be missing. Identical values can stand only once. Records with an inconclusive call do not appear. Activity calls are given as the source filed them. Unless noted, calls follow the shape of the dose curve; as a rule, active = well fitted curve in the direction sought with a large enough effect in the repeat runs; inconclusive = weak or mixed curves; inactive = no such curve, though single readings can be large; an effect the other way counts as inactive or inconclusive.

Legend:
[1] = qHTS assay to identify small molecule antagonists of the thyroid receptor (TR) signaling pathway (AID 743065); also: nearly all actives have a fitted effect of over 55% in size; also: potency is read from the fitted curve at half-maximal effect; as to activity, negative = inhibition: series mostly up to about 70 µM
Outline: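 GH3.TRE-Luc rat pituitary cells carrying two TR response elements driving luciferase were plated for 4 h, given compound plus 1 nM T3 (final), and incubated 23.5 h at 37 C. ONE-Glo luminescence measured reporter inhibition; CellTiter-Fluor fluorescence tracked cytotoxicity.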

[2] = test system: thyroid hormone receptor (rat, GH3 cells); experiment: qHTS assay to identify small molecule agonists of the thyroid receptor (TR) signaling pathway (AID 743066; calls by dose curve)
[3] = qHTS assay to identify small molecule antagonists of the estrogen receptor alpha (ER-alpha) signaling pathway - cell viability counter screen (AID 743074; calls by dose curve; also: nearly all actives have a fitted effect of over 45% in size)
[4] = qHTS assay to identify small molecule antagonists of the estrogen receptor alpha (ER-alpha) signaling pathway using the BG1 cell line - cell viability counter screen (AID 743081);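 also: compound given together with 17beta-estradiol as the ER stimulus; series mostly up to about 70 µM; nearly all actives have a fitted effect of over 45% in size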
Aromatase (Homo sapiens) = Aromatase (Homo sapiens) (UniProt P11511); experiment: qHTS assay to identify aromatase inhibitors (AID 743083); also: series mostly up to about 70 µM; nearly all actives have a fitted effect of over 55% in size
Chain of Aromatase (Homo sapiens) (P11511 whole entry, looked up): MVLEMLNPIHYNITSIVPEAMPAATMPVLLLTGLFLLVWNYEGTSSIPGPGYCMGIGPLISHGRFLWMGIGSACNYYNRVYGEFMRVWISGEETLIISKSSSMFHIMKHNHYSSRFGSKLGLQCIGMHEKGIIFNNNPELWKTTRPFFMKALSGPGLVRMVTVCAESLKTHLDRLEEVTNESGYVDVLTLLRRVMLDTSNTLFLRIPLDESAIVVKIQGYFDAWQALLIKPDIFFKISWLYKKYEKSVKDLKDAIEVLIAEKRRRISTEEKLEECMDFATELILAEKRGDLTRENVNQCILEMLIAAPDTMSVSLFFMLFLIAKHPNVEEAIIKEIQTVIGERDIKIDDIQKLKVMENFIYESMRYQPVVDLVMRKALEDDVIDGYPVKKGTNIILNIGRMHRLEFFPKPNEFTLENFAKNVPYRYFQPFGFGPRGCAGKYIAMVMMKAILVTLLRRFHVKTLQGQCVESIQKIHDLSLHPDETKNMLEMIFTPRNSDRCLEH

[5] = qHTS assay to identify aromatase inhibitors - cell viability counter screen (AID 743084);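 also: cells stimulated with testosterone during compound exposure; nearly all actives have a fitted effect of over 55% in size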
[6] = molecular target: Aryl hydrocarbon receptor (Homo sapiens) (UniProt P35869); experiment: qHTS assay to identify small molecule that activate the aryl hydrocarbon receptor (AhR) signaling pathway (AID 743085); also: nearly all actives have a fitted effect of over 15% in size; also: potency is read from the fitted curve at half-maximal effect;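 as to activation: HG2L7.5c1 human HepG2 liver cells with stably integrated DRE-driven firefly reporter; series mostly up to about 70 µM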
Chain of Aryl hydrocarbon receptor (Homo sapiens) (P35869 whole entry, looked up): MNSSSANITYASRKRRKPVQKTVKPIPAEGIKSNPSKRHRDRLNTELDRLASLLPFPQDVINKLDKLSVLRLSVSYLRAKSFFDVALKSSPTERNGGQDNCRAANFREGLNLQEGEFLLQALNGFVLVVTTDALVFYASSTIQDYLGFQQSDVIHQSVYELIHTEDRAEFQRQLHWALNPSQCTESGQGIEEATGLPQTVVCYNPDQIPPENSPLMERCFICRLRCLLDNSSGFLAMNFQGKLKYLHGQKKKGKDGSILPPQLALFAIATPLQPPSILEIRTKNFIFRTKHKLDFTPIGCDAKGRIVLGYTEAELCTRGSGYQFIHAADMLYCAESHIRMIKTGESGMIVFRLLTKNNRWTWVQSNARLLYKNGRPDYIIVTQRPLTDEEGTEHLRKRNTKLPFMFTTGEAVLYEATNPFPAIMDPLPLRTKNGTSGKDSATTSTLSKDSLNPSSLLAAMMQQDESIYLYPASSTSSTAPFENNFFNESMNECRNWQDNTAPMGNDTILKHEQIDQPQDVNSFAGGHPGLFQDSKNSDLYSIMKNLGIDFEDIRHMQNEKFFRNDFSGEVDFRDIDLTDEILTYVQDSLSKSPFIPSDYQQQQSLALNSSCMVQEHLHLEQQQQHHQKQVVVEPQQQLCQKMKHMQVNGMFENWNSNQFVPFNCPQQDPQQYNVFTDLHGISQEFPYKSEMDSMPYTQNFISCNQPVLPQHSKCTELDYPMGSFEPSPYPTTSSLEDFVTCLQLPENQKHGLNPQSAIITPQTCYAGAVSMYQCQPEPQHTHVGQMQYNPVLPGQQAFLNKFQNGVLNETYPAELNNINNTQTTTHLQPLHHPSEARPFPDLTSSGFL
Outline: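 Reporter assay in engineered HepG2 line HG2L7.5c1, whose plasmid carries twenty dioxin responsive elements upstream of firefly luciferase. Treatment lasted 24 h at 37C; ONE-Glo luminescence gauged induction.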

[7] = qHTS assay to identify small molecule that activate the aryl hydrocarbon receptor (AhR) signaling pathway - cell viability counter screen (AID 743086);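 also: HepG2 liver cells carrying the AhR DRE luciferase reporter; series mostly up to about 70 µM; nearly all actives have a fitted effect of over 45% in size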
Outline: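 HepG2-AhR-luc (HG2L7.5c1) cells, 4000/well, were preincubated 5 h at 37C, exposed to compound in qHTS format for 24 hr at 37C, then given CellTiter-Fluor for 30 min; viability was read as fluorescence in the reporter wells.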

[8] = molecular target: Peroxisome proliferator-activated receptor gamma (Homo sapiens) (UniProt P37231); experiment: qHTS assay to identify small molecule agonists of the peroxisome proliferator-activated receptor gamma (PPARg) signaling pathway (AID 743094; active = well fitted activation curve with a large enough effect in the signal ratio in the repeat runs, not every such curve was filed as active; the % refers to the signal ratio)
Chain of Peroxisome proliferator-activated receptor gamma (Homo sapiens) (P37231 whole entry, looked up): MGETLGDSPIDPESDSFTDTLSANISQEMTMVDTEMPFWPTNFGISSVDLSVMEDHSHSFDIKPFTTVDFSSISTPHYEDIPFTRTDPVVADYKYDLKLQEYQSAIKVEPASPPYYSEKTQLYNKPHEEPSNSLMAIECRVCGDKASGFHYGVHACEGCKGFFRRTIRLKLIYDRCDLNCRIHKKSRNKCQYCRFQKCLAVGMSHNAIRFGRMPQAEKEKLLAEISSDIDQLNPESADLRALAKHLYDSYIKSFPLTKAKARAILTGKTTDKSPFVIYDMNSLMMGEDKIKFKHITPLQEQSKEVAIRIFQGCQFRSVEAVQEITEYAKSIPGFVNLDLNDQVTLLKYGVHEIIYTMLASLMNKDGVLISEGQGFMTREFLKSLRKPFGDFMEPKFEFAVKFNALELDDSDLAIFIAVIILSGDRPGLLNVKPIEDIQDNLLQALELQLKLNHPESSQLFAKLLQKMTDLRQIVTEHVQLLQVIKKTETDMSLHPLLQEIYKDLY
Outline: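 HEK293H PPARg-bla cells, 5 h settle at 37C/5% CO2; compound (DMSO) 17 h, 37C; B/G FRET substrate 1 h RT; fluorescence intensity read-out. qHTS format.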

[9] = qHTS assay to identify small molecule antagonists of the peroxisome proliferator-activated receptor gamma (PPARg) signaling pathway - cell viability counter screen (AID 743194); also: nearly all actives have a fitted effect of over 55% in size
Outline: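 PPARg-UAS-bla HEK293H cells were plated, rested 5 h at 37 C, then treated with compounds plus rosiglitazone (50 nM final) for 17 h at 37 C; viability was then read by CellTiter-Glo luminescence after 30 min at room temperature.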

[10] = qHTS assay for small molecule agonists of the antioxidant response element (ARE) signaling pathway - cell viability counter screen (AID 743203; calls by dose curve; also: nearly all actives have a fitted effect of over 55% in size)
Outline: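 Luminescence read-out (CellTiter-Glo, 30 min at room temperature) measured cell viability in the same wells as the ARE beta-lactamase reporter. HepG2 ARE-bla cells were treated with compounds for 16 hrs at 37C/5% CO2.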

[11] = qHTS assay for small molecule activators of the heat shock response signaling pathway - cell viability counter screen (AID 743209); also: nearly all actives have a fitted effect of over 50% in size
Outline: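 HSE-bla HeLa; 1500 cells/well; overnight 37 C, 5% CO2; compound 5 h 37 C; LiveBLAzer B/G substrate 2.5 h RT; CellTiter-Glo 30 min RT; luminescence.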

[12] = qHTS assay for small molecule activators of the heat shock response signaling pathway (AID 743210; active = well fitted activation curve with a large enough effect in the signal ratio in the repeat runs, with a control signal flat, not every such curve was filed as active; the % refers to the signal ratio;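 also: HeLa cells with beta-lactamase reporter driven by heat shock elements; series mostly up to about 63 µM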)
Outline: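 Activation of heat shock element-controlled beta-lactamase expression is measured in HeLa cells by LiveBLAzer FRET fluorescence, with compound exposure lasting 5 h at 37 C and substrate loading 2.5 h at room temperature.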

[13] = molecular target: Peroxisome proliferator-activated receptor gamma (Homo sapiens) (UniProt P37231); experiment: qHTS assay to identify small molecule antagonists of the peroxisome proliferator-activated receptor gamma (PPARg) signaling pathway (AID 743191; calls by dose curve; also: series mostly up to about 63 µM; nearly all actives have a fitted effect of over 30% in size)
Outline: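 GeneBLAzer PPARg UAS-bla HEK293H cells carrying a UAS-driven beta-lactamase reporter were plated at 3000 cells/well, preincubated 5 h at 37C, then given compound for 17 h at 37C; LiveBLAzer B/G FRET substrate was read after 1 h at room temperature.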

[14] = qHTS assay for small molecule agonists of the antioxidant response element (ARE) signaling pathway (AID 743202; active = well fitted activation curve with a large enough effect in the signal ratio in the repeat runs, not every such curve was filed as active; the % refers to the signal ratio)
Outline: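 Steps: seed ARE-bla HepG2 cells (2,000/well); incubate 5 h at 37 C; add compounds by pin tool; incubate 16 h at 37 C; add FRET substrate; read fluorescence after 2 h at RT.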

[15] = molecular target: Estrogen receptor (Homo sapiens) (UniProt P03372); experiment: qHTS assay to identify small molecule antagonists of the estrogen receptor alpha (ER-alpha) signaling pathway (AID 743069; active = well fitted curve in the direction sought with a large enough effect in the signal ratio in the repeat runs, not every such curve was filed as active; the % refers to the signal ratio)
Chain of Estrogen receptor (Homo sapiens) (P03372 whole entry, looked up): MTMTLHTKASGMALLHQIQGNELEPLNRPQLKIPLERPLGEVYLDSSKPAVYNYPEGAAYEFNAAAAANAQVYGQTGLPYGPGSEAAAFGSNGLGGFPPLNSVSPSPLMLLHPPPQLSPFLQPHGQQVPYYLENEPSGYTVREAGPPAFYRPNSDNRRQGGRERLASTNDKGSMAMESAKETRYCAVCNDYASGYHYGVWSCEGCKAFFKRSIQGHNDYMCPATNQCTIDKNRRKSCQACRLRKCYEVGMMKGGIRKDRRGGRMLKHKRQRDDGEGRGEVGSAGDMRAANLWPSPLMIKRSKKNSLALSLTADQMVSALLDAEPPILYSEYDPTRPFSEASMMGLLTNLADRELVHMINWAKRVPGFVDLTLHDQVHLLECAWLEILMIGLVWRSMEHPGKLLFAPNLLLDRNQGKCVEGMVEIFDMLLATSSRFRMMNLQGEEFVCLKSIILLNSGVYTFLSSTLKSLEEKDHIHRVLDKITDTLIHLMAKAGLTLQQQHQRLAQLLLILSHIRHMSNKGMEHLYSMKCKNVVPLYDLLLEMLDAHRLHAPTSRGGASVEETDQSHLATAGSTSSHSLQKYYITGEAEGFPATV
Outline: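 Screening used a UAS-driven beta-lactamase reporter integrated into HEK293 cells expressing ER-alpha, stimulated with 17beta-estradiol alongside test compounds over 18 hr at 37C; signal came from LiveBLAzer B/G FRET fluorescence.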

[16] = molecular target: Estrogen receptor (Homo sapiens) (UniProt P03372); experiment: qHTS assay to identify small molecule agonists of the estrogen receptor alpha (ER-alpha) signaling pathway (AID 743075; calls by dose curve)
[17] = molecular target: Estrogen receptor (Homo sapiens) (UniProt P03372); experiment: qHTS assay to identify small molecule agonists of the estrogen receptor alpha (ER-alpha) signaling pathway using the BG1 cell line (AID 743079); also: nearly all actives have a fitted effect of over 20% in size; also: potency is read from the fitted curve at half-maximal effect
[18] = qHTS assay to identify small molecule antagonists of the estrogen receptor alpha (ER-alpha) signaling pathway using the BG1 cell line (AID 743080; calls by dose curve; also: series mostly up to about 70 µM; nearly all actives have a fitted effect of over 25% in size)
Outline: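 Antagonist mode: compounds in DMSO were pinned onto BG1-Luc-4E2 cells alongside 17beta-estradiol agonist, incubated 21.5 h, and ERE-driven luciferase measured with ONE-Glo. Cytotoxicity was multiplexed using CellTiter-Fluor fluorescence.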
% is scaled to controls: 0 for no effect and ±100 for the full control effect.

CCCCOCCOCCOCCCC
inactive: Potency [1] | outcome [2] | outcome [3] | Potency [4] | Potency (Aromatase (Homo sapiens)) | Potency [5] | Potency [6] | Potency [7] | outcome [8] | outcome [9] | Potency [10] | outcome [11] | outcome [12]

CC(=O)OCC(=O)[C@@]1(O)CCC2C3CCC4=CC(=O)CC[C@]4(C)C3[C@@H](O)C[C@@]21C (some centres undefined)
inactive: Potency [1] | outcome [2] | outcome [3] | Potency [4] | Potency (Aromatase (Homo sapiens)) | Potency [5] | Potency [6] | Potency [7] | outcome [8] | Potency [13] | outcome [9] | Potency [14] | Potency [10] | outcome [11] | outcome [12]

C/C=C(\C)C#N
inactive: Potency [1] | outcome [2] | outcome [15] | outcome [3] | Potency [16] | Potency [17] | Potency [4] | Potency (Aromatase (Homo sapiens)) | Potency [5] | Potency [6] | Potency [7] | outcome [8] | Potency [10] | outcome [11] | outcome [12]

O=C1CC2CC1C1CCCC21 (centres undefined)
inactive: Potency [1] | outcome [2] | outcome [3] | Potency [16] | outcome [18] | Potency [4] | Potency (Aromatase (Homo sapiens)) | Potency [5] | Potency [6] | Potency [7] | Potency [13] | outcome [9] | Potency [10] | outcome [11] | outcome [12]

CCCCCCOC(=O)CCCCC(=O)OCCCCCC
inactive: Potency [1] | outcome [2] | outcome [3] | Potency [16] | Potency [17] | outcome [18] | Potency [4] | Potency (Aromatase (Homo sapiens)) | Potency [5] | Potency [6] | Potency [7] | outcome [8] | Potency [13] | outcome [9] | Potency [10] | outcome [11] | outcome [12]

c1cnc(N2CCN(Cc3ccc4c(c3)OCO4)CC2)nc1
inactive: Potency [1] | outcome [2] | outcome [3] | Potency [16] | Potency [17] | Potency [4] | Potency (Aromatase (Homo sapiens)) | Potency [5] | Potency [7] | outcome [8] | Potency [13] | outcome [9] | Potency [14] | Potency [10] | outcome [12]

CCCN(CCC)CCc1cccc2c1CC(=O)N2
inactive: Potency [1] | outcome [2] | outcome [3] | Potency [4] | Potency (Aromatase (Homo sapiens)) | Potency [5] | Potency [6] | Potency [7] | outcome [8] | Potency [13] | outcome [9] | Potency [14] | Potency [10] | outcome [11] | outcome [12]

C1OCOCO1
inactive: Potency [1] | outcome [2] | outcome [3] | Potency [4] | Potency (Aromatase (Homo sapiens)) | Potency [5] | Potency [6] | Potency [7] | outcome [9] | Potency [10] | outcome [11] | outcome [12]

CC(C)CCCC(C)N (centres undefined)
active: Potency [17] 21.1 µM
inactive: Potency [1] | outcome [2] | outcome [15] | outcome [3] | Potency [16] | Potency [4] | Potency (Aromatase (Homo sapiens)) | Potency [5] | Potency [6] | Potency [7] | outcome [8] | outcome [9] | Potency [10] | outcome [11] | outcome [12]

Nc1ccc(S(=O)(=O)Nc2ccnn2-c2ccccc2)cc1
inactive: Potency [1] | outcome [2] | outcome [3] | Potency [16] | Potency [17] | outcome [18] | Potency [4] | Potency (Aromatase (Homo sapiens)) | Potency [5] | Potency [6] | Potency [7] | outcome [8] | Potency [13] | outcome [9] | Potency [10] | outcome [11] | outcome [12]

N[C@@H](C(=O)N[C@@H]1C(=O)N2C(C(=O)O)=C(Cl)CS[C@H]12)c1ccccc1
inactive: Potency [1] | outcome [2] | outcome [3] | Potency [16] | Potency [17] | outcome [18] | Potency [4] | Potency (Aromatase (Homo sapiens)) | Potency [5] | Potency [7] | ratio activity, negative = inhibition [13] 6.67% [at 13.2 µM] | activity change, negative = cytotoxicity [9] 0.956% [at 13.2 µM] | activation [14] -0.175% [at 8.36 µM] | viability change, negative = cytotoxic [10] 3.71% [at 8.36 µM] | activity change, negative = cytotoxicity [11] -29.5% [at 13.2 µM] | activation [12] -0.803% [at 13.2 µM]

C[C@H](NC(CCc1ccccc1)C(=O)O)C(=O)N1CCC[C@H]1C(=O)O (some centres undefined)
inactive: Potency [1] | outcome [2] | outcome [15] | Potency [16] | Potency [17] | outcome [18] | Potency [4] | Potency (Aromatase (Homo sapiens)) | Potency [5] | Potency [6] | Potency [7] | outcome [8] | Potency [13] | outcome [9] | Potency [14] | Potency [10] | outcome [11] | outcome [12]

CCC(=O)OC(C)c1ccccc1 (centres undefined)
inactive: Potency [1] | outcome [2] | outcome [3] | Potency [16] | Potency [17] | outcome [18] | Potency [4] | Potency (Aromatase (Homo sapiens)) | Potency [5] | Potency [6] | Potency [7] | Potency [13] | outcome [9] | Potency [14] | Potency [10] | outcome [11] | outcome [12]

CC(C)(c1ccc(O)cc1)c1ccc(O)cc1
active: Potency [1] 61.1 µM | Potency [6] 32.2 µM
inactive: outcome [2] | outcome [3] | outcome [18] | Potency [4] | Potency (Aromatase (Homo sapiens)) | Potency [5] | Potency [7] | outcome [9] | Potency [10] | outcome [11] | outcome [12]

OC(CCN1CCCCC1)(c1ccccc1)C1CC2C=CC1C2 (centres undefined)
active: Potency [1] 26.6 µM and 23.7 µM
inactive: outcome [2] | outcome [3] | Potency [16] | Potency [17] | Potency (Aromatase (Homo sapiens)) | Potency [5] | Potency [6] | Potency [7] | outcome [9] | Potency [10] | outcome [11] | outcome [12]

CCOC(=O)CCC(C)=O
inactive: Potency [1] | outcome [2] | outcome [3] | Potency [16] | Potency [4] | Potency (Aromatase (Homo sapiens)) | Potency [5] | Potency [6] | Potency [7] | outcome [8] | outcome [9] | Potency [10] | outcome [11] | outcome [12]

Nc1ccccc1S(=O)(=O)O
inactive: Potency [1] | outcome [2] | outcome [3] | Potency [4] | Potency (Aromatase (Homo sapiens)) | Potency [5] | Potency [6] | Potency [7] | Potency [13] | outcome [9] | Potency [14] | Potency [10] | outcome [11] | outcome [12]

CCc1cccc2c(CCO)c[nH]c12
inactive: Potency [13] | outcome [9] | Potency [14] | Potency [10] | outcome [11] | outcome [12]

NCCc1cnc[nH]1
inactive: Potency [1] | outcome [2] | outcome [3] | Potency [4] | Potency (Aromatase (Homo sapiens)) | Potency [5] | Potency [7] | outcome [9] | Potency [14] | Potency [10] | outcome [12]

CCn1nc(C(=O)O)c(=O)c2cc3c(cc21)OCO3
inactive: outcome [15] | outcome [3] | Potency [16] | Potency [17] | Potency [4] | Potency (Aromatase (Homo sapiens)) | Potency [5] | Potency [6] | Potency [7] | outcome [8] | Potency [13] | outcome [9] | Potency [14] | Potency [10] | outcome [11] | outcome [12]

CC(=O)CC(C)C
inactive: Potency [1] | outcome [2] | outcome [3] | Potency [5] | Potency [7] | Potency [13] | outcome [9] | Potency [14] | Potency [10] | outcome [11]

CN1N=C(C(N)=O)CCC1=O
inactive: Potency [13] | outcome [9] | Potency [14] | Potency [10] | outcome [11] | outcome [12]

Cn1cc(S(C)=O)c(=O)c2ccc(F)cc21 (centres undefined)
inactive: Potency [1] | outcome [2] | Potency [16] | Potency [17] | outcome [18] | Potency (Aromatase (Homo sapiens)) | Potency [5] | Potency [6] | Potency [7] | outcome [8] | Potency [13] | outcome [9] | Potency [14] | Potency [10] | outcome [12]
